Assay results as given in PubChem BioAssay (NCATS).
Several values for one entry are separate records, joined by “and”; a condition that tells them apart may be missing. Equal entries are not always repeated. Results filed as inconclusive are left out. More than one record can exist for a structure, and the calls need not agree. The list shows a part of the results. Entries that show only a call come without a potency. Activity calls are given as the source filed them. Unless noted, calls follow the shape of the dose curve; as a rule, active = well fitted curve in the direction sought with a large enough effect; inconclusive = small, poorly fitted or top-dose-only effect, or another doubt; inactive = no such curve, though single readings can be large; an effect the other way counts as inactive or inconclusive.

Legend:
[1] = qHTS for Inhibitors of Plasmodium falciparum (DD2) proliferation (AID 504314); also: potency is read from the fitted curve at half-maximal effect;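 as to activity, negative = inhibition: parasite DNA measured by SYBR Green fluorescence after red cell lysis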
In short: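 Erythrocytes infected with P. falciparum (0.3% parasitemia, 2.5% hematocrit final) were incubated with compounds for 72 h at 37C, 5% CO2. Parasite DNA was detected by SYBR Green I fluorescence after saponin/Triton lysis, normalized to artemisinin (0.29 uM) and DMSO controls.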

[2] = qHTS for Inhibitors of Plasmodium falciparum (GB4) proliferation (AID 504315); also: nearly all actives have a fitted effect of over 50% in size; also: potency is read from the fitted curve at half-maximal effect
In short: (§1)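 Erythrocytes infected with P. falciparum line (0.3% parasitemia, 2.5% hematocrit final) incubated with compounds 72 h at 37 °C, 5% CO2; SYBR Green lysis buffer added, fluorescence read next day. Normalized to 0.29 uM artemisinin and DMSO.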

[3] = qHTS for Inhibitors of Plasmodium falciparum (7G8) proliferation (AID 504316); also: nearly all actives have a fitted effect of over 65% in size; also: potency is read from the fitted curve at half-maximal effect; as to activity change, negative = inhibition: series mostly up to about 6.7 µM
In short: as §1

[4] = qHTS for Inhibitors of Plasmodium falciparum (HB3) proliferation (AID 504318); also: nearly all actives have a fitted effect of over 60% in size; also: potency is read from the fitted curve at half-maximal effect
In short: as §1

[5] = qHTS for Inhibitors of Plasmodium falciparum (CP250) proliferation (AID 504320)
In short: as §1

[6] = molecular target: Rap guanine nucleotide exchange factor 3 (Homo sapiens) (UniProt O95398); experiment: Confirmatory qHTS for agonist of cAMP-regulated guanine nucleotide exchange factor 3 (EPAC1) (AID 1645881);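 also: EPAC1 catalysed release of BODIPY-GDP from Rap1B seen as fluorescence loss; nearly all actives have a fitted effect of over 75% in size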
Rap guanine nucleotide exchange factor 3 (Homo sapiens), sequence (O95398 whole entry, looked up): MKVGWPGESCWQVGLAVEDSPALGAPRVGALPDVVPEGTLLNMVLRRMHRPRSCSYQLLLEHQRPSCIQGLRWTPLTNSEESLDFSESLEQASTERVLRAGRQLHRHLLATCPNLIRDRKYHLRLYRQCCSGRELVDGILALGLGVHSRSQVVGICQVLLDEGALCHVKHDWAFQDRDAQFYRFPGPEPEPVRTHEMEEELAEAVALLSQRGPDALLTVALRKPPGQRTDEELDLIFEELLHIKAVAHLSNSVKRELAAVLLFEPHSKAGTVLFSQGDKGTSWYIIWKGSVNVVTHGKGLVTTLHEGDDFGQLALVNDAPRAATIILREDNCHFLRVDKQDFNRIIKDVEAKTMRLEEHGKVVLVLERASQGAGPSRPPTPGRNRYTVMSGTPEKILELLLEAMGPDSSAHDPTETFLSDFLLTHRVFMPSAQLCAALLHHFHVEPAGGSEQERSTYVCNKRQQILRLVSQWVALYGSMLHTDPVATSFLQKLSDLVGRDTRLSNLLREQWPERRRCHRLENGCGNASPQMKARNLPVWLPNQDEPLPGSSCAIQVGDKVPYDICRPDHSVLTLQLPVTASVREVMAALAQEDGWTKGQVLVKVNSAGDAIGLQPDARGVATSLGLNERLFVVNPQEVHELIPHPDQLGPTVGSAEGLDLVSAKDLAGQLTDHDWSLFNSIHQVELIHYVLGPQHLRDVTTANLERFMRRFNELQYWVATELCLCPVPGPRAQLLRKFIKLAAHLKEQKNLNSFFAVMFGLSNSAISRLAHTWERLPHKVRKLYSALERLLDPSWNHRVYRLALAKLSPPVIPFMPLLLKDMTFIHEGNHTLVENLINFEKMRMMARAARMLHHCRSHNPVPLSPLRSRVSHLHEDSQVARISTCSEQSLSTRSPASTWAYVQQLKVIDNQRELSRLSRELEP

[7] = molecular target: Rap guanine nucleotide exchange factor 4 (Homo sapiens) (UniProt Q8WZA2); experiment: Confirmatory qHTS for agonist of cAMP-regulated guanine nucleotide exchange factor 4 (EPAC2) (AID 1645884);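 also: nucleotide exchange releases bodipy-GDP from Rap1 and this lowers its fluorescence; nearly all actives have a fitted effect of over 65% in size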
Rap guanine nucleotide exchange factor 4 (Homo sapiens), sequence (Q8WZA2 whole entry, looked up): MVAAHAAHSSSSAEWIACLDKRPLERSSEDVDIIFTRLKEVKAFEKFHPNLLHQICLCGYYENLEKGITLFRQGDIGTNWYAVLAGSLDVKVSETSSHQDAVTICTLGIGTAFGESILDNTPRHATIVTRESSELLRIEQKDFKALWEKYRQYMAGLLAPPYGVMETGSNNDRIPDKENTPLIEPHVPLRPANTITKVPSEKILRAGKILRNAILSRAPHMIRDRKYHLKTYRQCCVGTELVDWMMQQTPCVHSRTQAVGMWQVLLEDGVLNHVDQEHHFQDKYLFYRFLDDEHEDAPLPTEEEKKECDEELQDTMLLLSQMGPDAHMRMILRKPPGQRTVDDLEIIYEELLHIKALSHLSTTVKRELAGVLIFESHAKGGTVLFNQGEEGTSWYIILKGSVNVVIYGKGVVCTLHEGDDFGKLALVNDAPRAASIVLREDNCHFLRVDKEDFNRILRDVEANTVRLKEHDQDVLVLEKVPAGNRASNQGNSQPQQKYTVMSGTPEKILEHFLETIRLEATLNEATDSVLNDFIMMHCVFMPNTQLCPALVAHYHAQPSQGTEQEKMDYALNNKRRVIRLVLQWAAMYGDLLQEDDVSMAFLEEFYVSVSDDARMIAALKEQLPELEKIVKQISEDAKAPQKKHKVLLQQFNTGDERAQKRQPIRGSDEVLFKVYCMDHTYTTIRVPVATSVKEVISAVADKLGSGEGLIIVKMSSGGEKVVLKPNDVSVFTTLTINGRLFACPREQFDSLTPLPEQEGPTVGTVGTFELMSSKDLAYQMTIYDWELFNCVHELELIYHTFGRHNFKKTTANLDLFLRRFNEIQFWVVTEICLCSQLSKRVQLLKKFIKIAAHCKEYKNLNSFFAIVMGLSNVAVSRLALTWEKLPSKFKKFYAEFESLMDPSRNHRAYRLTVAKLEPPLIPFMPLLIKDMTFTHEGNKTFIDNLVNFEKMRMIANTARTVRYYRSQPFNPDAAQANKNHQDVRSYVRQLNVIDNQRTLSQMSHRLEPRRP

[8] = molecular target: Rap guanine nucleotide exchange factor 4 (Homo sapiens) (UniProt Q8WZA2); experiment: Confirmatory qHTS for antagonist of cAMP-regulated guanine nucleotide exchange factor 4 (EPAC2) (AID 1645885); also: nearly all actives have a fitted effect of over 25% in size
[9] = molecular target: Rap guanine nucleotide exchange factor 3 (Homo sapiens) (UniProt O95398); experiment: Counterscreen qHTS for antagonist of cAMP-regulated guanine nucleotide exchange factor 3 (EPAC1) (AID 1645888);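 also: fluorescence loss as bound BODIPY-GDP is released from Rap1B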
In short: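 Rap1B–BODIPY-GDP (250 nM) with 50 uM GDP; compounds pin-transferred to 9.74 nM–152 uM final (activator) or from 7.32 nM upwards (inhibitor). Fluorescence Ex/Em 480/540 nm read at 5 and 30 min, then after adding cAMP or buffer, at room temperature.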

[10] = molecular target: Atrial natriuretic peptide receptor 1 (Homo sapiens) (UniProt P16066); experiment: Natriuretic polypeptide receptor (hNpr1) antagonism - Pilot CMLD screen (AID 1347052; calls by dose curve;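 also: HEK293 cells with hNpr1 stimulated by hNppA peptide at 0.1 nM; cGMP level read as GloSensor luciferase luminescence after agonist stimulation; series mostly up to about 9.2 µM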)
Atrial natriuretic peptide receptor 1 (Homo sapiens), sequence (P16066 whole entry, looked up): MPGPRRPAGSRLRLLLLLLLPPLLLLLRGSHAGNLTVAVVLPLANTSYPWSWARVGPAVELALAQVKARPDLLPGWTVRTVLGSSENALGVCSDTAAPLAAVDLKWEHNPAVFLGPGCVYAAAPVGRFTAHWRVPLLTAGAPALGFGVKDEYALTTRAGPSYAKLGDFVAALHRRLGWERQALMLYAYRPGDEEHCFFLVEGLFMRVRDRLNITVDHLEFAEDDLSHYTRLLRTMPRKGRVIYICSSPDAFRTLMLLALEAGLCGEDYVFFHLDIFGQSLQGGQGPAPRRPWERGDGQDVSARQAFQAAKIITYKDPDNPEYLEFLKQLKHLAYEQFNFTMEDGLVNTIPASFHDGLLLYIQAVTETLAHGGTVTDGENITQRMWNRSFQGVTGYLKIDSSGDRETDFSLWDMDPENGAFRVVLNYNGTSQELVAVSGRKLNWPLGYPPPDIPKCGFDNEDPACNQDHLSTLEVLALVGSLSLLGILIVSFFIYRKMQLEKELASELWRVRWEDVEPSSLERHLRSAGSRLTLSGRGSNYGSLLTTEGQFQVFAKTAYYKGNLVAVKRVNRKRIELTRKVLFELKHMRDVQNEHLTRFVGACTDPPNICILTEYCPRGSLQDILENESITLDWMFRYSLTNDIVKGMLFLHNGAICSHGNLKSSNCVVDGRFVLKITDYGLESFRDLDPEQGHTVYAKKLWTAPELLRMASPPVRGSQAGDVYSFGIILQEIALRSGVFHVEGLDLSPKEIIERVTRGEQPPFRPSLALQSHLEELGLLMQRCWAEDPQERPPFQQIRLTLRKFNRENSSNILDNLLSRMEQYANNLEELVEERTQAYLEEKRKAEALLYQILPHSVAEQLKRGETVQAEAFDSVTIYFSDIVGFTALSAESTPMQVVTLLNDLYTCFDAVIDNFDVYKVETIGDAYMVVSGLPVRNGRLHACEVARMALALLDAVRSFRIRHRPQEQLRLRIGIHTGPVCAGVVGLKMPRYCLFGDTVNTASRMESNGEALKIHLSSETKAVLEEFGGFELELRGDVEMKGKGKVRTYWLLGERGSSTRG

[11] = molecular target: Tyrosyl-DNA phosphodiesterase 1 (Homo sapiens) (UniProt Q9NUW8); experiment: Confirmation Assay for Inhibitors of Tyrosyl-DNA Phosphodiesterase (TDP1) (AID 489007); conditions: recombinant human TDP1 enzymatic activity, dose-response; also: potency is read from the fitted curve at half-maximal effect; nearly all actives have a fitted effect of over 40% in size
Tyrosyl-DNA phosphodiesterase 1 (Homo sapiens), sequence (Q9NUW8 whole entry, looked up): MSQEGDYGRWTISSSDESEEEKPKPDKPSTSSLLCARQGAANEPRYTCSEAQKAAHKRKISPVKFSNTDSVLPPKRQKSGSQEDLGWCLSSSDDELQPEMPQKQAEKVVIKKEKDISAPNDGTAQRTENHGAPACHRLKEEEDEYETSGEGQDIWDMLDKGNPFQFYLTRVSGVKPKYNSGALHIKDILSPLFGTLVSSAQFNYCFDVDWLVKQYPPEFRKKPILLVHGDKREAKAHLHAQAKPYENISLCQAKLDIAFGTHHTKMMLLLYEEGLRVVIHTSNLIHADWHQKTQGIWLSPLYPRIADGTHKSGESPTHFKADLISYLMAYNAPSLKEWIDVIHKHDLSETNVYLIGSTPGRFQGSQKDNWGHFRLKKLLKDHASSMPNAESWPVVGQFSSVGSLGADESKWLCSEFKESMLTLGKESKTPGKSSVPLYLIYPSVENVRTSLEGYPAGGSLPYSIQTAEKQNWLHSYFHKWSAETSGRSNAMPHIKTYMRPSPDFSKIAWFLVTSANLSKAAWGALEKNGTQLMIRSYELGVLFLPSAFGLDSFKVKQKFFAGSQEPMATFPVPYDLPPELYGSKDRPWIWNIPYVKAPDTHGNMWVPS
In short: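 Recombinant E. coli-expressed Tdp1 (1 nM final) was preincubated with compounds 15 min at room temperature, then reacted 5 min with 15 nM 5'-biotin/3'-phosphotyrosine-FITC DNA substrate; cleavage read as loss of AlphaScreen signal (10 ug/ml beads, 10 min).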

[12] = molecular target: Vitamin D3 receptor (Homo sapiens) (UniProt P11473); experiment: qHTS for Inhibitors of the vitamin D receptor (VDR): Hit Validation in Primary Screen (AID 602199); conditions: VDR-coactivator inhibition assay, qHTS confirmation; also: potency is read from the fitted curve at half-maximal effect
Vitamin D3 receptor (Homo sapiens), sequence (P11473 whole entry, looked up): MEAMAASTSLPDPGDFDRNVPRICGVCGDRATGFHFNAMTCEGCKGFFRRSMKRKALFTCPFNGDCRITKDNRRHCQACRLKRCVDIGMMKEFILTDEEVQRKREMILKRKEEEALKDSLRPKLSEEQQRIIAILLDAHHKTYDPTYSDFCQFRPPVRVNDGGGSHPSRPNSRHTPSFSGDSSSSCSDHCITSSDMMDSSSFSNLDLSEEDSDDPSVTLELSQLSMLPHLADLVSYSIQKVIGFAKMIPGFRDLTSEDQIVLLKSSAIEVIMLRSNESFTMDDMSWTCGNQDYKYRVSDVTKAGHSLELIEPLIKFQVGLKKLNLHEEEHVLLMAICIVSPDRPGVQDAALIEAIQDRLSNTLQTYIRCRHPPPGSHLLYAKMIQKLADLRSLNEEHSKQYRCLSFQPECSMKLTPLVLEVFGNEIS
In short: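 Fluorescence polarization (Ex 620/Em 688 nm) of Alexa 647-SRC2-3 peptide with 800 nM VDR and 5 uM LG19078. Compounds at several concentrations, 2 h at room temperature.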

CCCCC1=CC2=CC(=O)C(C)(OC(=O)CCc3ccccc3)C(=O)C2=CO1 (stereo unspecified)
Potency [1]: inactive
Potency [2]: inactive
Potency [3]: inactive
Potency [4]: inactive
Potency [5]: inactive
outcome [6]: inactive
activation [7]: 0% [at 17.1 µM] (inactive)
activity change, negative = inhibition [8]: 20.8% [at 12.7 µM] (inactive)
activity change, negative = inhibition [9]: 1.91% [at 30.8 µM] (inactive)

COc1cc2c(cc1OC)[C@@H]1O[C@](c3ccsc3)(C2)Oc2cc(-c3ccccc3)oc(=O)c21
Potency [1]: inactive
Potency [2]: inactive
Potency [3]: 1.9 µM (active) and inactive
Potency [10]: inactive

CC[C@H](C)[C@@H](NC(=O)O[C@H]1C(=O)c2ccc(OC)cc2O[C@@H]1c1ccc2c(c1)OCO2)C(=O)OC
Potency [1]: inactive
Potency [2]: inactive
Potency [3]: inactive
Potency [10]: inactive

COc1ccc2c(c1)O[C@H](c1ccc3c(c1)OCO3)[C@@H](OC(=O)Nc1ccc(C)c(Br)c1)C2=O
Potency [1]: inactive
Potency [2]: inactive
Potency [3]: inactive
Potency [4]: inactive
Potency [10]: inactive

COc1ccc(NC(=O)N2CCc3nc(-c4ccc(OC)cc4C)c4c(c3C2)CO[C@@H](c2ccccc2)C4)cc1
Potency [1]: inactive
Potency [2]: inactive
Potency [10]: inactive

C=CCOC(=O)C(C(C)=O)[C@@H](NC(=O)OC)c1ccc2ccccc2c1 (stereo partly specified)
Potency [1]: inactive
Potency [2]: inactive
Potency [3]: inactive
Potency [10]: inactive

O=C1[C@H]2[C@@H]3[C@@H](O)[C@H](O)CC(=NOCc4ccccc4)[C@H]3CC[C@H]2C(=O)N1Cc1ccc2c(c1)OCO2
Potency [1]: inactive
Potency [2]: inactive
Potency [3]: inactive
Potency [10]: inactive

CCCCc1cc2c(cn1)C(=O)C(C)(OC(C)=O)C(=O)C2 (stereo unspecified)
Potency [1]: 1.69 µM (active)
activity, negative = inhibition [1]: -3.91% [at 1.12 µM] (inactive)
Potency [2]: 1.69 µM (active)
Potency [3]: 2.13 µM (active) and 1.69 µM (active)
Potency [4]: inactive
Potency [5]: inactive
Potency [10]: inactive

COC(=O)NC(c1ccccc1)c1c[nH]c2ccccc12 (stereo unspecified)
Potency [1]: inactive
Potency [2]: inactive
Potency [3]: inactive
Potency [10]: inactive

COc1ccc(-c2nc3c(c4c2C[C@H](c2ccccc2)OC4)CN(S(=O)(=O)c2ccc(NC(C)=O)cc2)CC3)c(C)c1
activity, negative = inhibition [1]: -0.765% [at 1.12 µM] (inactive)
Potency [2]: inactive
Potency [10]: inactive

CCN1C(=O)NC(c2ccc(Br)cc2)C(C(C)=O)=C1C (stereo unspecified)
Potency [1]: inactive
Potency [2]: inactive
Potency [3]: inactive
Potency [10]: inactive

CC1=CC[C@@H](COc2ccccc2)O[C@@]2(C1)C(=O)N(Cc1ccccc1C(F)(F)F)c1ccccc12
Potency [1]: inactive
Potency [10]: inactive

CC(=O)OC[C@H]1O[C@H](CCON=C(C)CCN2CCCc3nc(C)c(C)cc32)C=C[C@H]1OC(C)=O
Potency [1]: inactive
Potency [2]: inactive
Potency [10]: inactive

C=C(C(C)=O)C(O)c1cccc(OC)c1 (stereo unspecified)
Potency [1]: inactive
Potency [2]: inactive
Potency [3]: inactive
Potency [10]: inactive

CCCC[C@]12Cc3ccccc3[C@H](O1)c1c(cc(-c3ccccc3)oc1=O)O2
Potency [1]: 1.69 µM (active)
Potency [2]: 1.69 µM (active)
Potency [3]: 1.9 µM (active)
Potency [10]: inactive

CC(C)CON=C1C[C@@H](O)[C@@H](O)[C@@H]2[C@H]3C(=O)N(C[C@@H]4CCCO4)C(=O)[C@@H]3CC[C@H]12
Potency [1]: inactive
Potency [2]: inactive
Potency [3]: inactive
Potency [4]: inactive
Potency [10]: inactive

COC(=O)C1=C(C(=O)OC)[C@@H]2N(C)c3ccccc3[C@@]23C[C@@H](CO)N(C(=O)NC2CCCCC2)C3=N1
Potency [1]: inactive
Potency [10]: inactive

COC(=O)C=P(c1ccccc1)(c1ccccc1)c1ccccc1
Potency [1]: inactive
Potency [2]: inactive
Potency [3]: inactive
Potency [10]: inactive

COC(=O)[C@@H]1[C@@H](c2cccc(C(F)(F)F)c2)NC(=O)N(Cc2ccccc2)[C@@H]1C
Potency [1]: inactive
Potency [2]: inactive
Potency [3]: inactive
Potency [10]: inactive

O=C1C2=C(C(=O)c3ccccc31)[C@H]1O[C@](CCCCN3C(=O)c4ccccc4C3=O)(Cc3c1ccc1ccccc31)O2
Potency [1]: 1.5 µM (active)
Potency [2]: 1.69 µM (active)
Potency [3]: 0.953 µM (active)
Potency [4]: 0.757 µM (active)
Potency [10]: inactive

CCCCCCCc1cc2ccccc2c2c(C(=O)OC)c(C(=O)OC)c(C(=O)OC)n12
Potency [1]: inactive
Potency [2]: inactive
Potency [10]: inactive

CC(CCN1CCCc2nc(C)c(C)cc21)=NOC[C@@H](C)[C@H](OCc1ccccc1)C(C)C
Potency [1]: inactive
Potency [2]: inactive
Potency [10]: inactive

C[C@H]1C(C(=O)N2CCCC2)=Cc2[nH]c(=O)[nH]c2C=C1c1ccccc1
Potency [1]: inactive
Potency [2]: inactive
Potency [10]: inactive

CCN1C(=NCc2ccco2)N[C@@H](CCc2ccccc2)[C@H](C(=O)OC)[C@H]1C
Potency [1]: inactive
Potency [2]: inactive
Potency [3]: inactive
Potency [10]: inactive

CCN(CC)CCCN=C1NC(c2cccc(F)c2)C(C(=O)OC)=C(C)N1Cc1ccccc1 (stereo unspecified)
Potency [1]: inactive
Potency [2]: inactive
Potency [10]: inactive

C=CCN1c2ccccc2[C@]23CCC(=O)N(CCCOC(C)C)C2=NC(C(=O)OC)=C(C(=O)OC)[C@H]13
Potency [1]: inactive
Potency [2]: inactive
Potency [10]: inactive

C[C@@H]1CC[C@H]2C(=O)N(Cc3cccc([N+](=O)[O-])c3)C[C@@H](O)CN2[C@@H]1c1cccc(Br)c1
Potency [1]: inactive
Potency [2]: inactive
Potency [3]: inactive
Potency [10]: inactive

COc1ccc(-c2nc(-c3ccccc3)c(NC(C)C)o2)cc1
Potency [1]: 1.69 µM (active)
Potency [2]: 1.51 µM (active)
Potency [3]: 1.51 µM (active)
Potency [10]: inactive

CC12C=C(C=Cc3ccc(Br)cc3)C(C)(C1)C(c1ccc(Br)cc1)CC2=O (stereo unspecified)
Potency [1]: 1.5 µM (active)
Potency [2]: 1.69 µM (active)
Potency [3]: 1.69 µM (active)
Potency [4]: 1.69 µM (active)
Potency [10]: inactive

COC(=O)CCCC1=CC2=C(c3ccccc3)C(=O)C(C)(OC(=O)C3CCCC3)C(=O)C2=CN1C1CCCCC1 (stereo unspecified)
Potency [1]: inactive
Potency [2]: inactive
Potency [3]: inactive
Potency [10]: inactive

C[C@@H]1CC[C@H]2C(=O)O[C@@H](COc3ccc(C(C)(C)C)cc3)CN2[C@H]1c1ccc(Br)cc1
Potency [1]: inactive
Potency [2]: inactive
Potency [10]: inactive

CC(=O)OC[C@H]1O[C@H](CC=NO[C@H](C)CN2CCCCc3nc(C)c(C)cc32)C=C[C@@H]1OC(C)=O
Potency [1]: inactive
Potency [2]: inactive
Potency [3]: inactive
Potency [10]: inactive

O=C(NC(CC1=CCCCC1)c1ccc2c(c1)OCO2)C(F)(F)F (stereo unspecified)
Potency [1]: inactive
Potency [2]: inactive
Potency [3]: inactive
Potency [10]: inactive

COc1ccc(O[C@@H]2[C@H](O)CO[C@@H]2C=CC#Cc2ccccc2)cc1
Potency [1]: inactive
Potency [2]: inactive
Potency [3]: inactive
Potency [4]: inactive
Potency [10]: inactive

CCOC(=O)C1=NO[C@@]2(C=C(Br)C(=O)[C@H]3O[C@H]32)C1
Potency [11]: 11.2 µM (active)
Potency [12]: 12.6 µM (active)
Potency [10]: inactive

C[C@H]1Cc2c(COc3ccccc3)nc3c(c2CO1)CN(C(=O)C1CC1)CC3
Potency [1]: inactive
Potency [2]: inactive
Potency [3]: inactive
Potency [10]: inactive

CCOC(=O)NN=C1C[C@@H](O)[C@@H](O)[C@@H]2[C@H]3C(=O)N(C[C@@H]4CCCO4)C(=O)[C@@H]3CC[C@H]12
Potency [1]: inactive
Potency [2]: inactive
Potency [3]: inactive
Potency [10]: inactive

C=CC[C@@H]1C=C[C@@H](Oc2ccc(OC)cc2)[C@H](COC(=O)c2ccc(Br)cc2)O1
Potency [1]: inactive
Potency [2]: inactive
Potency [3]: inactive
Potency [10]: inactive

CC(=O)C1=C(C)N(CC#C[Si](C)(C)C)C(=O)N(C(C)=O)C1c1ccccc1 (stereo unspecified)
Potency [1]: inactive
Potency [2]: inactive
Potency [3]: inactive
Potency [10]: inactive

Cc1ccc(C(=O)OC[C@H]2O[C@H](Cl)C[C@H]2OC(=O)c2ccc(C)cc2)cc1
Potency [1]: 1.69 µM (active)
Potency [10]: inactive

C[C@@H]1C=CCCO[C@]12C(=O)N(Cc1ccc(Br)cc1)c1ccccc12
Potency [1]: inactive
Potency [2]: inactive
Potency [3]: inactive
Potency [10]: inactive

C=CCOC(=O)N[C@H](C(C(=O)OC)=C(C)NCc1ccccc1)c1ccc2c(c1)OCO2
Potency [1]: inactive
Potency [2]: inactive
Potency [3]: inactive
Potency [4]: inactive
Potency [10]: inactive
